Here are results for 40 compounds from PubChem BioAssay (NCI).

Compounds without any hit were thinned out: in the full panel of roughly 83,000, 20% have a hit.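 Plates (96-well) were seeded with cells, treated with compound at one concentration, and incubated for 48 hours before percent growth was determined.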 Unmarked numbers belong to inactive results. Activity calls are given as the source filed them. Rule for the calls: active = growth percent below 10; inactive = the rest.

This assay concerns HL-60(TB) leukemia. The assay is described as follows: NCI-60 one-dose screen, 48 h (100 = growth as untreated, 0 = no growth, -100 = all killed). The note with it: 10 µM unless noted.
As to `COc1cc(C2C(C#N)=C(N)OC3=C2C(=O)c2ccccc2C3=O)cc(OC)c1O` (stereo not given), the growth is 90.9%.
As to `Nc1cc2c(cc1Cl)-c1ccc([N+](=O)[O-])cc1/C2=N\O`, the growth is 89.5%.
`O=c1c2ccccc2sc2c(N3CCCC3)nc3ccccc3c12`: the growth is 99.1%.
For `O=C1/C(=C\c2ccccc2)CN(C(=O)c2ccccc2F)C/C1=C\c1ccccc1`, the growth was 10.1%.
Take `COc1ccc(F)c(F)c1C(=O)c1cnc(NC2CCN(S(C)(=O)=O)CC2)nc1N`: the growth was -32.2% (active).
For `c1ccc(CNc2ncnc3scc(-c4cccs4)c23)nc1` the value was 58.2%; for `O=[N+]([O-])c1ccc(-c2noc(-c3cccs3)n2)cc1`, 70.1%.
As for `COc1cc(-c2nc3ccc(C)cc3[nH]2)ccc1OCC(=O)N=Nc1c(O)[nH]c2ccccc12`, the figure is -34.3% (active); as for `CCCCCOc1ccc(/C=N/Nc2cc(C)nc3ccc(Cl)cc23)cc1`, 0.0681% (active).
For `Cc1c(C(=O)CCl)c(=O)n(-c2ccccc2)n1C` the value was 56.9%; for `COc1cc(OC)cc(-c2n/c(=C\c3c(O)[nH]c4ccc(OC)cc34)cc3c2=Nc2ccccc2-3)c1`, 80%; for `COC(=O)c1cccnc1`, 102%.
On to `CCOc1cccc(/C=N/NC(=O)C(=O)Nc2cccc(C(F)(F)F)c2)c1O`, for which the growth was 11.2%.
Consider `CC(C)CC1C(=O)N2CCC[C@H]2C2(O)O[C@](NC(=O)C3C=C4c5cccc6[nH]c(Br)c(c56)C[C@H]4N(C)C3)(C(C)C)C(=O)N12` (stereo not given in full), for which the growth was 1.92% (active).
On to `CCOC(=O)c1cc(C(=O)c2ccc(Br)cc2)n2ccc(/C=C/c3cc[n+](CC(=O)c4ccc(OC)cc4)cc3)cc12`, for which the growth was 58.1%.
In the case of `C#Cc1cccc(Oc2ccc(NC(=O)CCl)cc2)c1`, the growth is 0.122% [8.25 µM] (active).
As for `CCCn1c(=S)sc2c(NNC(C)=O)nc(C)nc21`, the figure is 58.1%.
Take `Nc1cc(Cl)c(S(N)(=O)=O)cc1S(N)(=O)=O`: the growth was 104%.
For `Cc1ccc(/C=C2\CN(C(=O)C(Cl)Cl)C/C(=C\c3ccc(C)cc3)C2=O)cc1` the value was -21% (active); for `CC(C)CSc1nc(NN)c(C#N)c(-c2ccc(F)cc2)n1`, 94.4%.
For `CC1Cc2cc(F)ccc2-n2cccc21` (stereo not given) the value was 111%.
Take `COC(=O)c1c2c(c(C)[n+]([O-])c1C)C(=O)C(NCc1ccc(F)c(Cl)c1)=CC2=O`: the growth was -54.6% (active).
Regarding `O=C(CCc1nnc2sc(-c3ccccc3)nn12)c1nc2ccccc2[nH]1`, the growth is 105%.
For `COc1ccc(-c2cc(C(=O)Nc3ccc(C)cc3)nc3[nH]c(=O)sc23)cc1` the value was 51.8%; for `Clc1ccc2c(Nc3ccc4oc(NCCN5CCCC5)nc4c3)ccnc2c1`, 72.3%.
`O=C(NCCCNc1cc(-c2cn(-c3ccccc3)nc2-c2cccc(O)c2)ccn1)c1ccc(F)cc1`: the growth is -2.74% (active).
As for `COc1cc2nc(-c3ccc(Cl)cc3)cc(OCCCN3CCCC3)c2cc1OC`, the figure is 32.4%; as for `O=C1NCC(=O)N(Cc2ccco2)[C@H]1Cc1ccccc1`, 102%.
For `C#Cc1c(I)n(C2OC(CO[Si](C)(C)C(C)(C)C)C3OC(C)(C)OC32)c(=O)[nH]c1=O` (stereo not given), the growth is 20.1%.
`COc1ccc(C(OCC2OC(n3ccc(NC(=O)c4ccccc4)nc3=O)C(O)C2O)(c2ccccc2)c2ccccc2)cc1` (stereo not given): the growth was 22.9%.
As for `CCCCOc1ccc(NC(=O)n2nc(NC(C)=O)c3cc(NC(C)=O)ccc32)cc1`, the figure is 72.9%.
As for `CCOC(=O)c1c(NC(=O)c2ccc(Cl)cc2)sc2c(CN(C)C)c(O)ccc12`, the growth is 12.5%.
For `C=C(C)[C@@H]1CC[C@]2(C(=O)N3CCOCC3)CC[C@]3(C)[C@H](CC[C@@H]4[C@@]5(C)C/C(=C/c6ccncc6)C(=O)C(C)(C)[C@@H]5CC[C@]43C)[C@@H]12` the value was 26.2%.
Regarding `CS(=O)(=O)c1nnc(-c2ccccc2)s1`, the growth was 64.8%.
As for `CCOC(=O)c1ccc2c(c1)c1c(C)c3cccnc3c(C)c1n2C`, the figure is 77.4%.
`O=C1Nc2ccccc2/C1=C/c1cccs1`: the growth was 107%.
Take `CCCOC(=O)c1c(C)n(C)c2scc[n+]12`: the growth was 92.6%.
For `CCn1c2ccccc2c2cc(C(O)c3cccc4ncccc34)ccc21` (stereo not given) the value was 10.5%; for `O=C1O[C@H]([C@H](O)CO)C(O)=C1O`, 99.5%; for `CC(C)=CC(=O)N[C@@H]1CC2CCC3C(CC[C@@]4(C)C3CC[C@@H]4C(C)N(C)C)[C@@]2(C)C[C@@H]1O` (stereo not given in full), -63.8% (active).
